“And” between values parts separate entries of the source, which are not always exact repeats. Equal values may be shown once. The campaign covered roughly 73,000 compounds. About 1,800 (2.5%) were called active. Inconclusive results (about 13%) are left out. Shown is part of a subset that was picked to be rich in actives. Values without a mark were called inactive. Calls come from the whole dose curve; as a rule, active = well fitted activation curve with a large enough effect; inconclusive = small, poorly fitted or top-dose-only effect; inactive = no such curve, though single readings can be large or run the other way.
Potency is the fitted concentration of half-maximal effect.

The experiment in a line: qHTS Assay for Agonists of the Thyroid Stimulating Hormone Receptor: Activators of Intracellular cAMP Concentrations in Parental HEK 293. For activation: % of control where 0% means no effect. Note: nearly all actives have a fitted effect of over 55% in size. The conditions noted are these: parental HEK293 CNG cAMP sensor, membrane potential fluorescence; series mostly up to 57.1 µM; activation: at the top concentration. An excerpt: NIH Chemical Genomics Center [NCGC]
NIH Molecular Libraries Screening Centers Network [MLSCN]
PI Name: Dr. Marvin Gershengorn
This cell based assay utilized a cyclic nucleotide gated ion channel (CNG) as a biosensor for cAMP induction. HEK 293 cells stably expressing the modified CNG were purchased from BD biosciences (http://www.atto.com/products/actone/features_benefits.shtml) . Stimulation of cAMP production causes the CNG to open and subsequent membrane depolarization to occur. A fluorescent membrane potential dye (BD biosciences) was utilized to detect cAMP stimulation in cells.
The cells were maintained in DMEM medium (Invitrogen) containing 10 % FBS (Hyclone), 100 units/ml Penicillin, 100 ug/ml Streptomycin (Invitrogen), and 250 ug/ml Geneticin (Invitrogen) and 1 ug/ml Puromycin (Invitrogen) at 37C in 5% CO2. This assay was used as a counterscreen to "qHTS Assay for Agonists of the Thyroid Stimulating Hormone Receptor", to control for compounds signaling through endogenous receptors and other targets of HEK 293 cells.
NCGC Assay Protocol Summary:
High Throughput Screening. Freshly passaged cells were dispensed into 1536-well assay plates at 4 ul/well in DMEM containing phenol red (Invitrogen), 10% FCS (Hyclone), and 100 units/ml Penicillin, 100 ug/ml Streptomycin (Invitrogen) and incubated at 37 C with 5% CO2 for 20 to 36 hrs before the robotic screening. The screen was initiated by addition of 4 ul/well membrane potential dye containing 100 uM RO 20-1724 (Sigma Aldrich), followed by 60 min incubation at room temperature to allow for dye equilibration across the cell membrane. 23 nl/well compound or control was then added to the assay plates, which were incubated for additional 30 min before reading a Envision fluorescence plate reader (Perkin Elmer) in bottom-read mode for fluorescence intensity (emission at 590 nm).
Keywords: cAMP, CNG Ion Channel, quantitative high throughput screening, qHTS, HTS, probe identification, CNG, cAMP, cyclic nucleotide gated ion channel PubChem
A general note: In qHTS, concentration-response curves come from the screen itself.
On to `CNc1cc(-c2c(C)noc2C)ncn1`, for which the Potency was 3.98 µM (active).

In the case of `COc1ccc(C(=O)N2CCC3(CC2)CCN(c2ccccn2)CC3)cc1`, the “activation” value is 14.2%.

For `Fc1ccc2nc(-c3ccccc3)nc(SCc3nnc(-c4ccccc4)o3)c2c1`, the “activation” value was 19.2%.

Turning to `O=C(Nc1cccnc1)c1ccc2c(c1)OCO2`, the “activation” value was 4.06%.

In the case of `O=C(CSc1nnc(-c2cnccn2)n1Cc1ccco1)c1ccc(Cl)c(Cl)c1`, the Potency is 25.1 µM (active).

With `c1ccc(CSc2nnc(-c3ccco3)n2Cc2ccccc2)cc1`, the Potency is 15.8 µM (active).

Consider `c1ccc2nc(C3=NCCN3)cnc2c1`, for which the “activation” value was -2.21%.

As for `COc1ccc(-c2nn3c(-c4ccccc4)nnc3s2)cc1OC`, the “activation” value was 28.3%.

`COc1ccccc1CNc1ncncc1-c1cccnc1`: the “activation” value was 3.51%.

As to `COc1ccc(/C=C/NC(=O)Cc2ccc(OC)c(OC)c2)cc1`, the activation is 28.5% [at 11.4 µM] and 7.24% [at 11.4 µM].

For the molecule `COCCn1c(-c2ccc(OC)c(OC)c2)nc2ccccc21`, the “activation” value is 10.2%.

For the molecule `COCCNc1nc(-n2nc(C)cc2C)nc2sc3c(c12)CCCC3`, the Potency is 15.8 µM (active).

On to `CCOc1ccc(CN(Cc2ccco2)C(c2cccs2)c2nnnn2C(C)(C)C)cc1` (configuration not stated), for which the “activation” value was 21.3%.

With `COC(=O)[C@@]1(Cc2ccc(F)cc2)[C@H]2c3cc(C(=O)N4CCCC4)n(C[C@H](O)CO)c3C[C@H]2CN1C(=O)c1ccccc1`, the “activation” value is 12.9%.

Regarding `Cc1nc(C)c(C(=O)Nc2cccc(C)c2C)o1`, the “activation” value was 7.93%.

Take `N#Cc1nc(-c2ccc(OCc3ccccc3)cc2)oc1NCCCN1CCOCC1`: the “activation” value is -0.986%.

On to `S=c1c2[nH]cnc2ncn1CCSc1ncnc2nc[nH]c12`, for which the activation is -1.69% [at 11.4 µM].

As for `CC(=O)c1nc(N2C(=O)C3CC=C(C)CC3C2=O)sc1C` (configuration not stated), the “activation” value was 1.5%.

As to `Cc1nc2cnc(N3CCN(C)CC3)nc2n(C[C@H]2CCCO2)c1=O`, the “activation” value is -4.71%.

For the molecule `Cc1cc2nc3c(=O)[nH]c(=O)nc-3n(C[C@H](O)[C@H](O)[C@H](O)CO)c2cc1C`, the “activation” value was 35.7%.

`CCOC(=O)c1ccc(N2C(=O)CC(N3CCC(C(=O)OCC)CC3)C2=O)cc1` (configuration not stated): the “activation” value was -3.39%.

As to `CCC(C)(C)NC(=O)C(c1cccn1C)N(Cc1ccc(C)cc1)C(=O)Cn1nnc2ccccc21` (configuration not stated), the Potency was 15.8 µM (active).

For `O=C1CSC(c2cccc(F)c2)N1c1ccccc1F` (configuration not stated), the “activation” value is 4.72%.

For `O=C(CN1CCN(c2ccccc2F)CC1)c1ccc2c(c1)OCO2`, the “activation” value was 5.84%.

With `COC(=O)c1ccc(C2C3=C(Nc4nnnn42)c2ccccc2OC3)cc1` (configuration not stated), the Potency was 12.6 µM (active).

Regarding `Fc1ccc(Br)cc1/C=N/n1cnnc1`, the “activation” value is 11%.

Consider `COc1ccccc1Nc1ncnc2c1oc1ccccc12`, for which the Potency was 31.6 µM (active).

In the case of `COc1ccc(-c2nc3cnc(N(C)C)nc3n(Cc3cccs3)c2=O)cc1`, the “activation” value was 2.64%.

`N/C(=N\c1nc2ccccc2o1)NC(=O)C(Cc1ccccc1)N1C(=O)c2ccccc2C1=O` (configuration not stated): the “activation” value was 6.18%.

Consider `C/C(CCN1CCCCc2nc(C)c(C)cc21)=N\O[C@@H](C)c1cn([C@@H]2COC[C@@H]2O)nn1`, for which the activation was 6.27% [at 11.4 µM].

For the molecule `O=C(NC(=O)c1ccc(Cl)c(Cl)c1)OC1CCS(=O)(=O)C1` (configuration not stated), the “activation” value is 17.7%.

As to `CC(C)N(C(=O)COC(=O)c1ccccc1C(=O)N1CCN(c2ccc(F)cc2)CC1)C(C)C`, the “activation” value is 7.82%.

With `Cc1ccnc(N)c1`, the “activation” value was 16.3%.

`COC(=O)[C@@H]1CC[C@H](C)[C@@H](c2ccc(C)cc2)N1C(=O)c1ccc(/C=N\OC[C@@H](O)COCc2ccco2)cc1`: the activation is 44.4% [at 11.4 µM].

Take `CC(C)(C)NC(=O)C(c1ccncc1)N(C(=O)CNC(=O)c1ccco1)c1ccc2c(c1)OCO2` (configuration not stated): the “activation” value is -1.28%.

Consider `COc1ccc(NC(=O)CSc2nnc(-c3cccs3)n2Cc2ccco2)cc1OC`, for which the “activation” value was 5.77%.

Take `COc1ccc(OC)c(C(=O)c2coc3ccc(O)c(CN4CCOCC4)c23)c1`: the “activation” value is 17.1%.

Turning to `Nc1nonc1-c1nc2ccccc2n1CCC(=O)O`, the “activation” value was 2.08%.

Turning to `C(=C\c1ccccc1)/CSc1nnc(-c2cccnc2)n1Cc1ccco1`, the Potency is 15.8 µM (active).

With `Cc1cc(N2CCN(Cc3ccc4c(c3)OCO4)CC2)n2ncnc2n1`, the “activation” value was 7.27%.

As to `CCCOC(=O)c1[nH]c2c(c1C)C(=O)CC(c1cc(OC)c(OC)c(OC)c1)C2` (configuration not stated), the Potency was 15.8 µM (active).

In the case of `COCCn1c(CN2CCC(Cc3ccccc3)CC2)nc2c1c(=O)n(C)c(=O)n2C`, the “activation” value was 24.7%.

Regarding `COc1ccc(CC(=O)Nc2c3c(nn2-c2cccc(Cl)c2)CS(=O)C3)cc1` (configuration not stated), the “activation” value was 26.7%.

As for `COc1ccc(NC(=O)CCNC(=O)Cn2ccc3ccccc3c2=O)c(OC)c1`, the “activation” value is -3.68%.

As to `O=C(CNC(=O)c1ccc(Cl)cc1Cl)NCC(=O)Nc1ccccc1N1CCOCC1`, the “activation” value is 2.72%.

With `C=CCc1cccc2cc(C(=O)OCC)c(=O)oc12`, the “activation” value was 12.2%.

Take `COc1ccc(C2C3=C(OC(C)=O)c4ccccc4C3=Nc3c2c(=O)n(C)c(=O)n3C)cc1` (configuration not stated): the Potency was 10 µM (active).

For the origin of these results see PubChem BioAssay AID938 (National Center for Advancing Translational Sciences (NCATS), 2007).
